Assay outcomes: PubChem BioAssay, National Center for Advancing Translational Sciences (NCATS)
PLK1 PBD block: inhibitors of human PLK1 polo-box domain binding | P53350 | Plk1 PBD binding of FITC phosphopeptide, fluorescence polarization | Potency, µM, without a hit: max response, negative = inhibition, actives largely listed as inhibitors | 2.8% of 360,000 active; further: series mostly up to about 57 µM; nearly all actives have a fitted effect of over 65% in size
Target sequence (P53350 whole entry, looked up, the tested form may be a part): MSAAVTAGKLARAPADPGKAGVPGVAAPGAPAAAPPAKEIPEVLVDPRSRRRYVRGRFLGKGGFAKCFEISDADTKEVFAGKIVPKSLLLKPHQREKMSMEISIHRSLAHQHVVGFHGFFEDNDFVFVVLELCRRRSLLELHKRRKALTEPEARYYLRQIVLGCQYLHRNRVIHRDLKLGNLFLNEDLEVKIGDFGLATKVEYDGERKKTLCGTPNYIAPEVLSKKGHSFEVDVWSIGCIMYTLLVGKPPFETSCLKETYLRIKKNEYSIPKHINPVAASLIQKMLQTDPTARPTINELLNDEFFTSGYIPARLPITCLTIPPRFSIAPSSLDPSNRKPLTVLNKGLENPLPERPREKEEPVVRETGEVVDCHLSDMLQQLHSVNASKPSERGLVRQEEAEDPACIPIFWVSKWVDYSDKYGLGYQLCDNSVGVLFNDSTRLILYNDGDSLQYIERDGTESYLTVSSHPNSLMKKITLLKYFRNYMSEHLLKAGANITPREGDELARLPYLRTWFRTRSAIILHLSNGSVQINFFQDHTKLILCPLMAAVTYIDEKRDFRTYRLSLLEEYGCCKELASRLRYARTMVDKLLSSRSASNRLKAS
Sfp inh: blocks B. subtilis Sfp PPTase activity; Q9F4F7; Biochemical Sfp PPTase activity, qHTS; Potency, µM, inactives show largest response in the series, negative = inhibition, usual class: inhibitors; 3.5% of 310,000 active; AID 1490;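 further: the enzyme is Sfp with the accession as filed and its product quenches rhodamine fluorescence; 0% = enzyme reaction without inhibitor and -100% = no enzyme wells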
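With Hepes-Na pH 7.6 buffer containing 10 mM MgCl2, Sfp (15 nM) modified BHQ-2-YbbR (12.5 uM) using rhodamine-CoA (5 uM). Two reads 30 minutes apart at 525/598 nm yielded each well's rate.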
ALOX12 inh: blocks human arachidonate 12S-lipoxygenase. Potency, µM (highest dose often 108 µM), for the others: at the highest dose activity change, negative = inhibition, actives largely listed as inhibitors. P18054. 1.1% of 580,000 active. purified 12hLO, xylenol orange hydroperoxide absorbance
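Purified human 12hLO at 150 nM in 25 mM Hepes, 0.01% Triton X-100, pH 7.0, preincubated 15 min at room temperature with compound. Reaction started with 40 uM arachidonic acid, 30 min at room temperature. Hydroperoxide measured by Fe-xylenol orange, 573/405 nm absorbance ratio.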
VDR inhibitor: vitamin D3 receptor (human) inhibition; Potency, µM, for the others: max response, negative = inhibition, usual class: inhibitors; 0.93% of 400,000 active; VDR-SRC2-3 peptide fluorescence polarization, 2 h; P11473; AID 504847
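Reagent solutions, kept cold and dark, are dispensed first; compounds are then pinned in at 23 nl, plates briefly spun, and incubated 2 h at ambient temperature. Inhibition of VDR–SRC2-3 peptide binding is read by fluorescence polarization.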
Active calls of the source: *; ? = inconclusive; · = no result given; ! = not active in a repeat; [ ] = another dose, or the depositor's remark. Most compounds without a hit are left out; they make up all but 4.2% or so of the library. The call rests on the fitted dose curve; in most records, active means well fitted curve in the direction sought with a large enough effect; inconclusive means small, poorly fitted or top-dose-only effect, or another doubt; inactive means no such curve, though single readings can be large; an effect the other way counts as inactive or inconclusive. Unless noted, on the % scale 0 is the no-effect control and ±100 the full control effect; potency means the concentration at half of the fitted maximal effect.

SMILES | PLK1 PBD block | Sfp inh | ALOX12 inh | VDR inhibitor
Cn1c(Sc2cc(-c3ccccc3)c3ccccc3n2)nnc1-c1ccc(F)cc1 | · | · | 4% | ·
COc1ccccc1N1C(=O)C2C3C=CC(CC3)C2C1=O (configuration not stated) | -13% | 19% | 4% | -22%
CCn1c(CCNS(=O)(=O)c2ccccc2Br)nnc1SC | -2% | 15% | -7% | -12%
Clc1ccc(N2CCN(Cc3ccco3)CC2)cc1 | -14% | -10% | 0.63µM* | 12%
COc1ccccc1NS(=O)(=O)c1cc(N)ccc1N1CCCC1 | 6.7µM* | · | ? | 89µM*
CN(C)C(=O)c1ccc(-c2nc(Nc3ccccc3)c3ccccc3n2)cc1 | · | -7% | ? | 40µM*
Cc1cc(=O)oc2c1c(C)nn2-c1ccc(Br)cc1 | ? | 1% | -24% | 26%
CN(C)/C=N/c1nc2nccc(-c3cccc(Cl)c3)n2n1 | 27µM* | 16% | -11% | -25%
Cc1cc(C)n2nc(SCC(=O)NC3CCCCC3)nc2n1 | ? | 40µM* | 6% | -17%
O=C(CC(Nc1ccc(F)cc1)C(=O)OCC(=O)c1cccs1)c1ccccc1 (configuration not stated) | -9% | 35µM* | 2% | -17%
COc1ccc(NC(=O)c2ccc(CN3CCCC3=O)cc2)cc1S(=O)(=O)N1CCOCC1 | · | · | 1% | ·
CC(NC(=O)c1cccs1)c1ccccc1 (configuration not stated) | -8% | · | ? | -1%
Cc1noc(C)c1NC(=O)N(C)C[C@H]1Oc2ccc(NC(=O)NC(C)C)cc2C(=O)N([C@H](C)CO)C[C@H]1C | -14% | · | -1% | 11%
CCOc1ccccc1C(=O)NC(C(=O)Nc1ccccc1N1CCOCC1)C(C)C (configuration not stated) | -11% | 19% | -3% | 4%
CC1=NN(c2ccc(C(=O)O)cc2)C(=O)/C1=C/c1ccc(-c2ccccc2F)o1 | · | -21% | · | ·
O=C(Cc1ccc(F)cc1)N1CCC2(CC1)NC(=O)N(Cc1ccccc1)C2=O | · | · | -4% | ·
Cc1ccc(C(=O)NC(=S)Nc2ccccc2C(F)(F)F)cc1C | -9% | -13% | ? | -4%
C[C@@H]1CCCCO[C@@H](CN(C)C(=O)c2ccncc2)[C@@H](C)CN([C@H](C)CO)C(=O)c2cc(N(C)C)ccc2O1 | ? | · | -13% | ·
O=C1C=CC(O)(c2cc(=O)c3c(O)cc(O)cc3o2)C=C1 | -22% | ? | -1% | 32µM*
O=C(NCC#Cc1ccccc1)NNC(=O)c1cccnc1 | · | · | 18% | ·
Cc1cccc(NC(=O)C2(c3cccs3)CCOCC2)c1 | -11% | 3% | 0% | 2%
Cc1cc(=S)[nH]c2c(C)cccc12 | ? | 14% | 1.1µM*! | 3%
Clc1ccc(CSc2nnc(-c3cccnc3)n2Cc2ccco2)c(Cl)c1 | -27% | 35µM* | 0% | -13%
CN(C)c1cccc(C(=O)N2CCC3(CC2)NC(=O)N(c2cccc(F)c2)N3)c1 | · | · | 2.2µM* | ·
C=C1SC(=Nc2ccccc2Cl)N(C(=O)c2sc3ccccc3c2Cl)C12CCCCC2 | · | -9% | · | ·
SMILES | PLK1 PBD block | Sfp inh | ALOX12 inh | VDR inhibitor
O=C(NCc1ccncc1)c1ccc2nc([C@@H]3O[C@H](CO)[C@H](O)[C@H](O)[C@H]3O)[nH]c2c1 | -12% | · | 7% | ·
COc1ccc2c(c1)CC/C(=C/c1cc(OC)c(OC)c(OC)c1)C2=O | -6% | ? | 19% | -20%
Cc1ccc(C(=O)C2=C(O)C(=O)N(Cc3ccco3)C2c2ccc(N(C)C)cc2)o1 (configuration not stated) | -10% | -10% | 63% | -14%
CN(C)c1ccc(/C=N/NC(=O)c2ccccc2O)o1 | -12% | 16µM* | -5% | ?
COC(=O)c1sc(N2C(=O)C(O)=C(C(=O)c3ccc(C)o3)C2c2ccc([N+](=O)[O-])cc2)nc1C (configuration not stated) | ? | 26% | ? | ?
COc1ccc(Cl)cc1-c1n[nH]c(=S)n1C1CCCCC1 | -2% | 12% | 40µM* | -5%
O=C1CCCC2=C1C(c1ccncc1)n1c(nc3ccccc31)N2 (configuration not stated) | 27µM* | 23% | -4% | ?
CC(=O)c1c(O)cccc1O | · | 25µM* | 19% | -17%
N#Cc1c(-c2ccccc2)nc(SCc2ccc(Cl)cc2)[nH]c1=O | ? | 8% | ? | 79µM*
CC(=O)Nc1ccc(OCCOc2ccc([N+](=O)[O-])cc2)cc1 | -18% | 89µM* | 5% | -6%
CCOc1ccc(C(=O)NCC(=O)O)cc1OCC | · | · | 51% | ·
Cc1ccc(NC(=O)CSc2nc3cc([N+](=O)[O-])ccc3o2)cc1C | · | · | 40µM* | ·
Cc1ccc(C(=O)Nc2cccc(C(F)(F)F)c2)cc1NC(=O)c1csc(-c2ccncc2)n1 | -13% | 20µM* | · | 6%
O=C(NCc1cccs1)C1CCC(CNS(=O)(=O)c2cccc3nsnc23)CC1 (configuration not stated) | -21% | -12% | 1% | -22%
